High-throughput results as filed in PubChem BioAssay.
USP10 inh – human USP10 deubiquitinase inhibition | Q14694 | purified USP10, Ub-rhodamine fluorescence, 60 min | inhibition, % at 20 µM | 1.1% of 47,000 active
OTUD3 block – human OTUD3 deubiquitinase inhibition; AID 1645858; purified OTUD3, Ub-rhodamine fluorescence, 2 h; 0.7% of 47,000 active; inhibition, % at 25 µM; Q5T2D3
Target sequence (Q5T2D3 whole entry, looked up): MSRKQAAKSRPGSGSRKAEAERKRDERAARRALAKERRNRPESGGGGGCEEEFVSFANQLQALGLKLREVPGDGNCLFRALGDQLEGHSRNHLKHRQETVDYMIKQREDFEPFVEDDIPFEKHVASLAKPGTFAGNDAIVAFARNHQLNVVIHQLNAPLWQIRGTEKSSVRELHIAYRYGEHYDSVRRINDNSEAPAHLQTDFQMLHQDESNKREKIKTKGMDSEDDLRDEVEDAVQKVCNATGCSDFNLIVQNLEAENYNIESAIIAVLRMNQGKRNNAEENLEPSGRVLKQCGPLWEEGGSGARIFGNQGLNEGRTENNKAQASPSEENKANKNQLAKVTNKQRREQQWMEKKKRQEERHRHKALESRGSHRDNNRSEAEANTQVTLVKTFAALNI
USP17 block – blocks human USP17 ubiquitin-rhodamine cleavage | purified USP17, Ub-rhodamine cleavage fluorescence, 3 h | inhibition, % at 50 µM | 6.5% of 47,000 active | AID 1645855
USP28 block – inhibitors of human USP28 deubiquitinase; Q96RU2; 3% of 47,000 active; AID 1645857; inhibition, % at 25 µM; purified USP28, Ub-rhodamine cleavage fluorescence, 30 min
USP30 inh – inhibitors of human USP30 deubiquitinase. Q70CQ3. purified USP30, Ub-rhodamine cleavage fluorescence. inhibition, % at 25 µM. 5.3% of 47,000 active
USP8 block – human USP8 deubiquitinase inhibition. P40818. 4.2% of 47,000 active. inhibition, % at 20 µM. purified USP8, Ub-rhodamine cleavage fluorescence, 30 min
A number is an active result; . = inactive; / = not tested or not shown. Shown are actives, neighbours in structure and some others; about 13% of the full set was active somewhere. Cut-off read from the data, not from the text of the source: active = inhibition above about 30%; inactive = the rest.

SMILES	USP10 inh	OTUD3 block	USP17 block	USP28 block	USP30 inh	USP8 block
Cc1cc(C(=O)N2CCC(C(=O)Nc3ccc4c(c3)OCO4)CC2)c2ccccc2n1	.	.	.	.	.	.
CN(Cc1cc(=O)n2ccsc2n1)c1ccccc1	.	.	.	.	.	34.7
Cn1cc(CCCC(=O)NCc2cccc(Cl)c2)c2ccccc21	.	.	.	.	.	.
Cc1ccc2cc(CCNC(=O)c3cccc(Br)c3)c(=O)[nH]c2c1	.	.	67.1	.	.	.
CC1(C)NS(=O)(=O)N(CCc2ccccc2)C1=O	.	.	.	.	.	.
O=C(CSc1nnc(-c2sccc2-n2cccc2)o1)c1ccc(Cl)cc1	.	.	33	.	.	.
Cn1c(=O)c2cc(C(=O)Nc3ccc(F)cc3)cnc2n(C)c1=O	.	.	53	.	.	.
Cc1ccc(NC(=O)c2cc(=O)c3ccccc3o2)cc1S(=O)(=O)N1CCOCC1	.	.	.	.	35	.
O=C(COC(=O)C1CCCN1S(=O)(=O)c1ccc(Cl)cc1)Nc1ccc2c(c1)OCO2 (centres undefined)	.	.	.	.	33.1	.
CC1CC(=O)N(Cc2ccc([N+](=O)[O-])cc2)c2ccccc2S1 (centres undefined)	.	.	.	62.5	33.2	.
CNC(=O)Cc1ccc(NC(=O)/C=C/c2cn(-c3ccccc3)nc2-c2ccc(F)cc2)cc1	.	.	.	.	.	34
Cc1cc(-c2ncc(C)[nH]2)nc(CC2CCN(S(=O)(=O)N(C)C)CC2)n1	.	.	.	.	.	.
Cc1ccc(S(=O)(=O)N(CC(=O)N2CCCc3ccccc32)c2ccccc2)cc1	.	.	.	.	.	.
CN(C)c1ccc(C2C3=C(CC(C)(C)CC3=O)Nc3ccccc3N2C(=O)Cc2ccc(Cl)cc2)cc1 (centres undefined)	.	.	.	.	.	31
O=C(c1ccc(Cl)cc1)N1CCC2(CC1)OC(C(=O)N1CCCCC1)Cn1ccnc12 (centres undefined)	.	.	.	.	.	.
Cc1ncc(-c2ccccn2)c(-c2ccc(CNC(=O)c3cccnc3C)cc2)n1	.	.	.	.	.	.
Cc1ccc(N(CC(=O)N2c3ccccc3CC2C)S(=O)(=O)c2ccc(Cl)c([N+](=O)[O-])c2)c(C)c1 (centres undefined)	.	.	.	.	.	.
Cc1ccc(C)c(NS(=O)(=O)c2cc(-c3cnc(C4CC4)o3)ccc2C)c1	.	.	52	.	.	.
Cc1noc2nc(C)n(CC(=O)NCc3ccccc3Cl)c(=O)c12	.	.	.	.	.	.
CC1=C(c2ccc(F)cc2)S(=O)(=O)NC1=NCC(=O)Nc1cccc(F)c1	.	.	40.7	.	57.8	.
CS(=O)(=O)Nc1cccc(CNC(=O)c2nc(-c3ccccc3)n(-c3ccccc3)n2)c1	.	.	.	.	.	37.7
Cc1ccc(NC(=O)CCc2nc3c(C)nn(-c4ccccc4)c3n(C)c2=O)cc1C	.	.	.	.	.	.
CN1CCCN(C(=O)c2ccc3ccc(N(C)c4ccccc4)n3c2)CC1	.	.	.	.	.	.
O=C1COC2(CCN(c3ncc(F)cn3)CC2)CN1Cc1ccccn1	.	.	.	.	.	.
Cc1ccc(NC(=O)CC(c2ccc(F)cc2)N2Cc3ccccc3C2=O)nc1 (centres undefined)	.	.	.	.	.	.
SMILES	USP10 inh	OTUD3 block	USP17 block	USP28 block	USP30 inh	USP8 block
O=C(Cn1cc(S(=O)(=O)Cc2cccc(Cl)c2)c2ccccc21)N1CCCCC1	.	.	.	.	.	.
COc1cccc(-c2cc(N3CCCN(C(=O)c4cccc(C#N)c4)CC3)ncn2)c1	.	.	.	.	.	.
Cn1ncc2c(N3CCC(C4CCCCCN4C(=O)C4CC4)CC3)ncnc21 (centres undefined)	.	.	.	.	.	.
Cc1ccc(OCC(=O)N2CC[C@@H]3CN(CCC(C)C)S(=O)(=O)[C@@H]3CC2)cc1	.	.	.	.	.	.
CC1OC(CC(=O)O)CC23OC12C(=O)c1c(O)cccc1C3=O (centres undefined)	.	.	63	.	.	.
O=C(Nc1ccc2c(c1)OCCO2)C1CCC(Cn2cnc3ccccc3c2=O)CC1 (centres undefined)	51	.	.	92	.	.
OC(c1ccc2c(c1)OCO2)c1ncc(-c2ccc3ccccc3c2)[nH]1 (centres undefined)	.	.	.	.	.	40
CN1CCc2c(sc3nc(SCC(=O)Nc4nccs4)nc(N)c23)C1	.	.	38	/	/	.
CC(=O)c1ccc(NC(=O)CN(CC(=O)Nc2ccc(C(C)=O)cc2)S(=O)(=O)c2ccc(C)cc2C)cc1	.	.	32	.	.	.
COc1cc(-n2cnc3cc(C(=O)NCCN4CCOCC4)ccc32)cc(OC)c1OC	.	.	.	.	.	.
COc1ccc(CC(=O)N[C@@H](CCSC)c2nnc3ccccn23)cc1	.	.	.	.	.	.
CCOc1ccc(NC(=O)Cn2c(=O)n(CC(=O)NCc3ccc(C)cc3)c(=O)c3sccc32)cc1	.	.	/	.	70	.
Cc1cc(OCC(=O)Nc2ccccc2F)nc(N2CCCCCC2)n1	.	.	.	.	.	.
Cc1cccc(OCC(O)CNc2nc(C)cc(C)n2)c1 (centres undefined)	.	.	.	.	.	.
COC(=O)c1ccc(Cn2nnc3c(=O)[nH]c(C4CCCN(S(=O)(=O)c5ccc(C)cc5)C4)nc32)cc1 (centres undefined)	41.2	.	.	32.3	36.0	.
Cc1nn(C)cc1S(=O)(=O)NCc1cccnc1	.	.	.	.	.	.
N#Cc1ccc(Cl)cc1NC(=O)CSc1ncccc1C(=O)O	.	.	.	.	.	.
COc1ccc(C(=O)Nc2c(C(=O)N3CCN(C)CC3)oc3ccccc23)cc1	.	.	.	.	.	.
Cc1ccc(-c2n[nH]n3c2nc(=O)c2ccc(C(=O)NCc4ccco4)cc23)cc1	.	.	.	.	.	.
CC(C)Cc1nc2sc3c(SCC(=O)NC4(c5ccccc5)CCCC4)ncnc3c2c2c1CCC2	.	.	42	.	.	.
Cc1nc(-c2cccc(NC(=O)c3ccc4c(c3)OCO4)c2)no1	.	.	.	.	.	.
O=C1CCSc2ccc(Cl)cc2N1Cc1cccc(F)c1	.	.	.	36.6	34.3	.
CCOc1ccc2[nH]c(=O)c(CN(C(=O)c3cccs3)C3CCCC3)cc2c1	.	.	66	.	.	.
Cc1ccc(S(=O)(=O)c2cnc(SCC(=O)Nc3ccc(Cl)cc3)nc2N)cc1C	.	.	80	48	39	.
CC1CCc2noc(C3CCN(C(=O)Cc4ccc(F)cc4)CC3)c2C1 (centres undefined)	.	.	.	.	.	.
Cc1ccc2nc(-c3ccc(NC(=O)COc4ccc5c(c4)OCO5)cc3)sc2c1	.	.	.	.	.	.
Clc1ccc(CN2CCc3nc(Nc4ccc5c(c4)OCO5)ncc3C2)cc1	.	.	.	.	.	30
